Whole data set: some 68,000 sequences, median “fluorescence intensity (a.u.)” near 9,100, cut for the highest 2% near 16,000. The sample as a whole holds a higher share of the highest values than the screen did.

The target in the assay is OsWRKY34 (Oryza sativa, UniProt Q0JBA9 1-250). In words: protein-binding microarray (RPBM); PBS, 2% BSA, 51.3 ng/ul salmon testes DNA, 50 uM zinc acetate, 200 nM TF, 25 C, 1 h; high values mean tight binding. The note with it: protein: recombinant; tags: N-terminal polyhistidine and DsRed monomer fusion (pET32a); label: CyDye5-dUTP incorporated in the synthesized complementary strand; 3' TTTTT single-stranded linker to array surface; dsDNA, one strand shown. The method, boiled down: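 A custom Agilent array was converted to double-stranded form by primer extension with Cy5-dUTP and blocked with 2% BSA. Protein at 200 nM in PBS with 2% BSA, salmon testes DNA and 50 µM zinc acetate was applied for 1 h at 25 °C, followed by washing. The proteins were polyhistidine–DsRed N-terminal fusions of transcription factors, expressed in E. coli BL21-CodonPlus and Ni–NTA-purified. The binding signal is per-feature fluorescence intensity (arbitrary units) from an Axon 4000B scanner.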
Chain of OsWRKY34 (Q0JBA9 entry or part of it): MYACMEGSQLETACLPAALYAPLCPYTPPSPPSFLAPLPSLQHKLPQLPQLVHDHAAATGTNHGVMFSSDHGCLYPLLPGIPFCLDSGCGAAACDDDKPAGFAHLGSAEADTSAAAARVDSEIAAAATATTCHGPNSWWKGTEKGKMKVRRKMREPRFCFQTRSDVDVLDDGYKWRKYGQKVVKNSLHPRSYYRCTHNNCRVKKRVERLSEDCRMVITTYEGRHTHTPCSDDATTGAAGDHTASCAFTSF
Consider “CTCTCTTTCTTCTTTGTGTCTTTGTTTCTTTTCTTTTTTCCGGAGTCACCTAGTGCAG”, for which the binding signal is 14700 fluorescence intensity (a.u.). The result for “GGGGTGTGTGTGCTCGGCTACTCCGGTGGGTCGGGTCTGGCGGAGTCACCTAGTGCAG” reads 12700 fluorescence intensity (a.u.); that for “TCGCTAGTAGCTGTTGCTGCCTCTCCACCGCGTCCCTCTCCGGAGTCACCTAGTGCAG”, 11000 fluorescence intensity (a.u.).

As for “CCCCAGCCCAGTTGGGCCCAAACTGTCCATTCCAGCCATCCGGAGTCACCTAGTGCAG”, the binding signal was 8330 fluorescence intensity (a.u.). The figure for “CCTTCACCTGGTAATCATTTCGATGCATTCATTTCCCTATCGGAGTCACCTAGTGCAG” is 8470 fluorescence intensity (a.u.). The figure for “GCTCCTCCTCCTCTTCCCGCCTCACCGCCGCACCACCTCTCGGAGTCACCTAGTGCAG” is 8550 fluorescence intensity (a.u.); for “ACTTCACCGGTTTCCGGCGTCCGGCGCGGCGCCTGCAGAACGGAGTCACCTAGTGCAG” it is 9530 fluorescence intensity (a.u.); for “TAATGGAAAAAATTGTTTAAAAAAGGTCAAATAGTAAAAACGGAGTCACCTAGTGCAG” it is 58800 fluorescence intensity (a.u.). The figure for “TTTTTACATCTTAGCCCCTTGCCGCTTTTGCGAATTTTGCCGGAGTCACCTAGTGCAG” is 9810 fluorescence intensity (a.u.); for “CGGTTTGGGCTCTTTTGGCTGTTCCATGGCGACGAGGCGCCGGAGTCACCTAGTGCAG” it is 8320 fluorescence intensity (a.u.); for “ATCATTTCGCACATTAACTCTCTCTCTCTCTCTCCATTTTCGGAGTCACCTAGTGCAG” it is 15200 fluorescence intensity (a.u.). Consider “TTATACCACCGGATGCTGACACCATTCATCCGCTCTTCCTCGGAGTCACCTAGTGCAG”, for which the binding signal was 10700 fluorescence intensity (a.u.). The result for “GTCAAACATGTGCTAAAAAGTCAACGGTGTCAAACATTTCCGGAGTCACCTAGTGCAG” reads 17400 fluorescence intensity (a.u.). The figure for “GGTTTGGCTTGGCTTGGCGGCTGGTTCTGCTGAGGCTGACCGGAGTCACCTAGTGCAG” is 11900 fluorescence intensity (a.u.).

As for “AACATAACTGTCTTCTTCCATTTGTATGTCATGTTTCTGTCGGAGTCACCTAGTGCAG”, the binding signal is 10700 fluorescence intensity (a.u.).

On to “CTACGATACACCGCTTGTTTCTGTTTTTCTTATCTAGGAACGGAGTCACCTAGTGCAG”, for which the binding signal was 9180 fluorescence intensity (a.u.). The figure for “CATTTGACTTTTTTCTAGTCAAAGTTATTTATATTTAATTCGGAGTCACCTAGTGCAG” is 14100 fluorescence intensity (a.u.); for “AGAGAGAGGTTGCTGTTTCGATGCGTATTTCTGCAGCTTTCGGAGTCACCTAGTGCAG” it is 10100 fluorescence intensity (a.u.). The result for “AGATAGTGGTGGTGGTCTGTGCATCGTTGACTTGATCATGCGGAGTCACCTAGTGCAG” reads 10900 fluorescence intensity (a.u.); that for “TGTGGATGGCGGGGCGAGGCGGAATGGGGCGAATGCGGCGCGGAGTCACCTAGTGCAG”, 8240 fluorescence intensity (a.u.).

In the case of “GCCTGCCTGTCTGCCTCCGCGTCTTTTCTGCTGCCCACATCGGAGTCACCTAGTGCAG”, the binding signal is 19500 fluorescence intensity (a.u.). The figure for “TGCTAGGGTTTTCGGGAGGCGGGTCTAGGGTTGAGGCAAACGGAGTCACCTAGTGCAG” is 12300 fluorescence intensity (a.u.); for “TTGGTGGGCCGTTATTTTGTTTGGGCTGGATTTGCACGTTCGGAGTCACCTAGTGCAG” it is 11700 fluorescence intensity (a.u.). Regarding “TCGAAATGTTTGACACCGTTGACTTTTTAGCACATGTTTACGGAGTCACCTAGTGCAG”, the binding signal was 19000 fluorescence intensity (a.u.). The figure for “TCTCTTCCTTGCTGTGGTGGCGGCGGGCGGGAGGGCGGCGCGGAGTCACCTAGTGCAG” is 35000 fluorescence intensity (a.u.); for “TCTCTTCCGGTCGGAAGCTTGCTTTCCTTTTCTTCTTCTTCGGAGTCACCTAGTGCAG” it is 8360 fluorescence intensity (a.u.). The result for “GTTTTTCCTCTCTGCTTGTAACGCGTGATGTAAAATTTTCCGGAGTCACCTAGTGCAG” reads 11000 fluorescence intensity (a.u.). The result for “TGTTTGCTGCTGCTGCTGCTCTGCTTTTCTCTTTTTTCTTCGGAGTCACCTAGTGCAG” reads 9490 fluorescence intensity (a.u.); that for “GCTAGACACAGGCAACCAAACACACCCTAACACTCACTGTCGGAGTCACCTAGTGCAG”, 9290 fluorescence intensity (a.u.). For the sequence “CGTCGATGCCAATACAATAACCATCATCATCATCATCATTCGGAGTCACCTAGTGCAG”, the binding signal is 8210 fluorescence intensity (a.u.). The figure for “GGGCGTGGTGGTGGTGGTGGTGGTTATACGGTTTTCGGTTCGGAGTCACCTAGTGCAG” is 25900 fluorescence intensity (a.u.); for “AATGTTTGACACCGTTGATTTTTTTAGCACATGTTTCACCCGGAGTCACCTAGTGCAG” it is 8960 fluorescence intensity (a.u.); for “GATTTTTTTTTTCTCGTCTCCTCGTTTTTGCTTGCCTTTCCGGAGTCACCTAGTGCAG” it is 19200 fluorescence intensity (a.u.). Take “CTCCCGCCGTCTCCGTCACCGTCTACCGTTTGCTCCAGTGCGGAGTCACCTAGTGCAG”: the binding signal was 9530 fluorescence intensity (a.u.). The figure for “TATTGGGTGCTTTTGTCCTCAGGTGTGGTATATAGGTACCCGGAGTCACCTAGTGCAG” is 8060 fluorescence intensity (a.u.); for “CATGTGTTTGATTTCCTGTTTATATTTTGTTCAGAGTTTCCGGAGTCACCTAGTGCAG” it is 11700 fluorescence intensity (a.u.). Take “TGCCGCTGCCGCCGTGTGCCCGAGCGAGCCCACGCCCACACGGAGTCACCTAGTGCAG”: the binding signal was 8340 fluorescence intensity (a.u.). The result for “GGCCGCGGCGGTGCGACGAAGAGCGGCGTCGGACAAGGGCCGGAGTCACCTAGTGCAG” reads 35900 fluorescence intensity (a.u.). The figure for “GTCACCTTTTCTTTTATCAACATTCATTTGTTTTATTACTCGGAGTCACCTAGTGCAG” is 8270 fluorescence intensity (a.u.). The figure for “TAGCTACCTAAGCTTAGCTCACATTCTTCTCGCTTTCTCACGGAGTCACCTAGTGCAG” is 12000 fluorescence intensity (a.u.); for “TAGTGGGGAGGCGGTGGTGCTGCGGGGAGGGAGGGAGCACCGGAGTCACCTAGTGCAG” it is 12800 fluorescence intensity (a.u.). For “CGTTCGCATCCACCACCAGTGCTCCGCCTGCCAGATCCATCGGAGTCACCTAGTGCAG”, the binding signal is 9140 fluorescence intensity (a.u.).

The values above are taken from paper PMC7819943, “Rice protein-binding microarrays: a tool to detect cis-acting elements near promoter regions in rice”.
